# Screens from PubChem.
# This is a sample that favours compounds with a hit; in the whole collection about 3.9% have one here.
# CCHF vOTU inh: CCHFV vOTU protease inhibitors, primary screen, biochemical, Pep-AMC substrate, fluorescence; AID 651958, 2012; inhibition, % at 11.5 µM; Crimean-Congo hemorrhagic fever virus L polyprotein viral ovarian tumor (vOTU) protease …; 0.55% of 370,000 active; note: 0% = vehicle wells with enzyme and 100% = no enzyme wells
# FBA Mtb inh: Mtb FBA enzyme inhibitors, primary screen, biochemical, fluorescence, strain H37Rv | Fructose-bisphosphate aldolase (Mycobacterium tuberculosis (strain ATCC 25618 / H37Rv)), … | purified M. tuberculosis FBA, fluorescence read-out | inhibition, % at 1 µM | 2.3% of 360,000 active; in the data active = inhibition above about 27%;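 note: 0% = vehicle and 100% = reference inhibitor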
# Target sequence (P9WQA3 whole entry, looked up): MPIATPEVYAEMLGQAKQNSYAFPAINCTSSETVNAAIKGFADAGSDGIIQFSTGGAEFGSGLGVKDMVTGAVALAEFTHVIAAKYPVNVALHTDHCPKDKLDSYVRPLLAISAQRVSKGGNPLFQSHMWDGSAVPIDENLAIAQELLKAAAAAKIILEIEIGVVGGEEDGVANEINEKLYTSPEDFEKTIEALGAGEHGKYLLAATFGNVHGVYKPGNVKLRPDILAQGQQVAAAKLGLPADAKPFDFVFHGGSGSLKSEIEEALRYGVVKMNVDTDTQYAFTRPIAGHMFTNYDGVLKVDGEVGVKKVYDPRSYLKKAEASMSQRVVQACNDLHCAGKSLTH
# Vc quorum ag: inducers of Vibrio cholerae quorum light production without autoinducers, primary screen, BH1578 luxS cqsA deficient, single point; V. cholerae BH1578 lux reporter, luminescence, 6 h; activation, % at 18.7 µM; 0.16% of 350,000 active; AID 588436, 2011; in the data active = activation mostly above about 9.7%, no sharp cut-off
# GDH-TPI counter-1: GDH-TPI coupling enzyme inhibitors, primary screen, artefact control for M. tuberculosis FBA inhibitor project, biochemical, absorbance, full deck. GDH-TPI coupled enzyme counterscreen, NADH absorbance. inhibition, % at 4.8 µM. 1.2% of 360,000 active;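 note: 0% = DMSO wells and 100% = wells lacking the enzyme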
# Mtb FBA confirm: M. tuberculosis aldolase blockers, biochemical, fluorescence, strain H37Rv, confirmation | AID 651616, 2012 | purified M. tuberculosis FBA, fluorescence read-out | 78% of 5,600 active | inhibition, % at 1 µM | shares compounds with FBA Mtb inh; in the data active = inhibition above about 27%;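 note: 0% = vehicle wells and 100% = reference inhibitor wells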
# GDH-TPI counter-2: GDH-TPI coupling enzyme inhibitors, artefact control for M. tuberculosis FBA inhibitor project, biochemical, fluorescence, high throughput. shares compounds with FBA Mtb inh. GDH-TPI coupled enzyme counterscreen. inhibition, % at 1 µM. 81% of 5,600 active; in the data active = inhibition above about 10%
# Active calls of the source: *; i = inactive; · = no result shown; + = active, no number. Cut-off read from the data, not from the text of the source, unless noted: active = inhibition above about 30%; inactive = the rest.
SMILES,CCHF vOTU inh,FBA Mtb inh,Vc quorum ag,GDH-TPI counter-1,Mtb FBA confirm,GDH-TPI counter-2
CC(C)CNC(=O)c1c(N)n(Cc2ccc3c(c2)OCO3)c2nc3ccccc3nc12,-10,27*,i,12,79*,66*
Cc1csc2nc(O)c(C(=O)NCCCc3ccccc3)c(=O)n12,0,3,i,3,·,·
O=C(CSc1n[nH]c(-c2ccc(S(=O)(=O)N3CCCCC3)cc2)n1)Nc1nccs1,-6,61*,i,18,65*,47*
COc1cccc2c(=O)n(CC(=O)NCCc3ccccc3)ccc12,2,2,0,-4,·,·
CCCCNc1c(-c2ccc(SC(C)CC)cc2)nc2ccccn12 (stereo not drawn),-24,57*,i,13,83*,72*
COc1ccc(/C=C2\SC(=O)N(CCC(=O)Nc3ccc(S(=O)(=O)Nc4nccs4)cc3)C2=O)cc1,28,-4,0,27,·,·
COc1ccc(CN2C(=O)CCC2(C)C(=O)NC2CCCCC2)c(OC)c1 (stereo not drawn),-7,2,2,-17,·,·
O=[N+]([O-])c1cc(Cl)ccc1N1CCCC1,-15,0,i,-1,·,·
CN1CC=C2C(C#N)=C(N)C(C#N)(C#N)[C@H](c3cccc(Cl)c3)C2C1 (stereo partly drawn),-37,28*,1,12,9,0
COc1cc(Cl)cc(C(c2c(C(=O)O)[nH]c3ccccc23)c2c(C(=O)O)[nH]c3ccccc23)c1O,25,0,0,1,·,·
COCCn1cc(C(=O)N2CCN(C)CC2)c2c3ccccc3n(C)c2c1=O,-35,42*,i,1,106*,62*
Nc1[nH]c(C(=O)c2ccccc2)c(-c2ccc(Cl)cc2)c1C(=O)c1c[nH]c2cc(F)ccc12,-2,·,·,·,·,·
Cc1cc(OCc2nn[nH]n2)c2c(C)c(Cc3ccccc3)c(=O)oc2c1,-36,105*,-1,3,66*,58*
CCOc1ccc(C(C(=O)NC(C)(C)C)N(CCOC)C(=O)CCC(=O)Nc2ccccn2)cc1 (stereo not drawn),6,40*,0,-2,60*,53*
CCn1c(NCc2ccco2)nc2ccccc21,-20,4,-1,10,·,·
Cc1ccc(NC(=O)CCCSc2ccccc2)cc1S(=O)(=O)N1CCOCC1,10,-2,3,9,·,·
COc1ccc(NC(=O)N2CCC(c3ccccc3)C2)c(OC)c1 (stereo not drawn),0,-3,0,6,·,·
Cc1cc(=O)[nH]c2ccc(S(=O)(=O)NCc3ccccc3)cc12,19,0,0,4,·,·
COc1ccc(C(=O)O)cc1S(=O)(=O)NCCCN1CCCC1=O,-5,6,i,11,·,·
CCOC(CCNC(=O)c1cc(-c2cccs2)nc2ccccc12)OCC,-119,95*,-1,20,+,+
Cc1cc(O)c(C(C[N+](=O)[O-])c2ccc(Cl)cc2)c(=O)o1 (stereo not drawn),9,102*,i,9,-1,-4
CCOc1ccc(CNC(=O)c2ccc3c(c2)N(CC)CCS3)cc1,-61,71*,0,6,122*,88*
CCN(CC)CCCNC(=O)c1cn(CC(C)C)c(=O)c2c1c1ccccc1n2C,-13,35*,-1,7,105*,95*
Cc1nn(-c2ccccc2)c2c1C(O)CC(C)(C)C2 (stereo not drawn),-9,1,1,1,·,·
COCCNc1nc(Oc2ccc(Cl)c(Cl)c2)c2sccc2n1,12,-1,0,-2,·,·
SMILES,CCHF vOTU inh,FBA Mtb inh,Vc quorum ag,GDH-TPI counter-1,Mtb FBA confirm,GDH-TPI counter-2
CCC(C)N(C(=O)c1csnn1)C(C(=O)NCc1ccc(F)cc1)c1ccccc1F (stereo not drawn),0,-1,-5,-11,·,·
O=C(CSc1cccc2cccnc12)N/N=C/c1ccc(F)cc1,-21,16,i,12,·,·
CCOc1ccc(C2NC(=O)NC(C)=C2[N+](=O)[O-])cc1OC (stereo not drawn),-2,0,0,16,·,·
CC(=O)O[C@H](COc1c2ccoc2cc2oc(=O)ccc12)C(C)(C)O,-19,45*,0,12,0,-6
Cc1cccn2c(=O)c3cc(C(=O)N4CCN(Cc5ccccc5)CC4)sc3nc12,-56,57*,0,13,-2,-3
O=C(Cn1c2c(c(-c3ccccc3Cl)cc1=O)CCC2)NCC1CCCO1 (stereo not drawn),-16,11,0,18,·,·
Oc1ccc2ccccc2c1C=Nc1ccccc1-c1nc2ccccc2[nH]1,-175,67*,i,9,62*,38*
COc1ccc(CCN(C)C(=O)c2cccc(S(=O)(=O)NCc3ccccc3)c2)cc1OC,-7,1,i,-1,·,·
O=S(=O)(Nc1ccc2cn[nH]c2c1)c1cc(Br)ccc1Br,17,-1,i,-4,·,·
Cc1cc(=O)oc2c(C)c(OCC(=O)N3CCC(C(=O)O)(c4ccccc4)CC3)ccc12,-3,35*,-1,13,8,-3
CCOC(=O)CC1(CC(=O)OCC)NC(=O)c2c(C)sc(C(=O)OCC)c2N1,-40,31*,-5,14,5,3
CC1(C)[C@@H](O)CC[C@]2(C)C3C(O)C=C4[C@H]5C[C@@](C)(CO)CC[C@]5(C)CC[C@]4(C)[C@]3(C)CC[C@@H]12 (stereo partly drawn),5,4,0,-5,·,·
OC(c1ccc(F)cc1)c1ncc(-c2cccc3ccccc23)[nH]1 (stereo not drawn),6,49*,i,-4,5,-4
FC(F)(F)c1nc2ccccc2n2c(-c3ccc(Cl)cc3)nnc12,-7,61*,0,2,6,0
Cc1ccc(C)c2nc(N3CCCC3)c(C#N)cc12,-7,33*,0,7,173*,146*
COc1ccccc1-n1c(=O)[nH]c2c(C(N)=O)nc(-c3cccnc3)nc21,-13,39*,0,28,4,4
Cc1cc(C)nc(SCC(=O)c2ccc(O)c(O)c2)n1,4,5,0,7,·,·
Cc1nc2nc(Cc3ccccc3)[nH]n2c(=O)c1Cl,1,29*,-3,-7,49*,50*
Oc1c(Cl)cc(Cl)c2cccnc12,9,3,0,8,·,·
CC1CCCN(C2=C(NS(=O)(=O)c3ccc(Br)cc3)C(=O)c3ccccc3C2=O)C1 (stereo not drawn),24,1,11,-5,·,·
CC(=O)Oc1ccc(C23c4ccccc4C2(OC(C)=O)c2cc(OC(C)=O)ccc23)cc1 (stereo not drawn),-18,71*,i,6,98*,85*
CCOCCCNC(=O)C(c1ccc(OC)cc1)N(Cc1cccs1)C(=O)c1ccccc1O (stereo not drawn),-11,-4,-1,2,·,·
O=C(CN1CCOCC1)N/N=C/c1ccccc1,13,4,2,3,·,·
Cc1nc(-c2ccc3c(c2)OCO3)cs1,-10,2,i,-13,·,·
Cc1ccc(-c2ccc(CCC(=O)O)n2CC2CCCO2)cc1 (stereo not drawn),-56,41*,3,-1,92*,60*
CCCCC[n+]1cccc2c3ccccc3ccc21,-101,100*,1,9,85*,61*
